# What was measured:
# Assay in all cases: PBM binding z-score (relative to random genomic background probes); higher = stronger binding; sequences stand for … in GC…GCGATTGACAGCGTAGAATGAAGG
# [1] = system: RARg:RXRa (NR concentration 270 nM, RXRa partner concentration 90 nM)
# How it was run: (§1)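 Binding z-scores take random background probes as their reference. They come from custom Agilent 4×180K protein-binding microarrays incubated 1 h with ligand-free nuclear receptor dimers, with antibodies against each partner (one per run) detecting binding. Scanned fluorescence was regression-normalized.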
# [2] = system: RARg homodimer (NR concentration 270 nM)
# How it was run: as §1
# [3] = system: RXRa DBDmut IVT, anti-RXR (DBD mutation: RXRa K156A/R161A, NR concentration 90 nM)
# How it was run: as §1
# [4] = system: RXRa homodimer (NR concentration 180 nM)
# How it was run: as §1
# [5] = system: THRa:RXRa (NR concentration 90 nM, RXRa partner concentration 90 nM)
# How it was run: as §1
# [6] = system: THRa homodimer (NR concentration 90 nM)
# How it was run: as §1
# [7] = system: VDR homodimer (NR concentration 270 nM)
# How it was run: as §1
Sequence,PBM binding z-score [1],PBM binding z-score [2],PBM binding z-score [3],PBM binding z-score [4],PBM binding z-score [5],PBM binding z-score [6],PBM binding z-score [7]
CGAACTAGGTCAAGGGACAGTGAAAGGCGACGTA,3.82,4.43,0.75,2.43,2.63,0.755,0.0374
TCTATTAGTTGATTAGGGCAACCGAAACAGCGGA,0.66,0.733,1.18,0.678,0.697,0.563,0.736
GCTGCTAGGTCAACTGATGGTCAACTAAAGCTCG,5.53,5.66,1.57,2.94,2.91,1.01,0.0813
CGAACTACGTCATCCAGGACAGTGAATACATTGA,0.374,0.537,0.498,0.2,1.27,1.03,0.313
ACTAGTTGGTCAGCTGAGGTCACACCCAATTCGG,3.85,3.86,1.34,3.47,5,4.84,2.67
ATCGAAAGGTCGACGAGGTGAGTAAACACCGTTT,4.4,4.12,0.855,4.54,3.78,0.706,0.649
ATCGAAAGGTCGTGAGGTAAGTATACAGAAAGGC,4.63,3.93,1.25,5.18,3.09,1.01,1.24
GCTGCTAGGTCAACTGATGGTCATCTAAAGCTCG,5.46,5.43,1.87,3.25,3.09,1.12,0.187
TAGCCTAGGTCATGCGGGACAGTATAGTGTCGGC,3.95,4.49,0.879,3.05,3.04,0.939,1.16
CGCACTAGGTCATCCAGGACAGTGAATACATTGA,3.99,4.51,2.26,2.76,3.73,2.4,1.76
AGAATGAGGTCATTAAGATCAGGGAATTGCGGTC,5.83,5.03,4.81,6.72,4.38,3.69,4.67
CCTGCGAGGTCATGGTCAGCTAATCTACAGTATG,6.42,6.15,4.26,7.05,4.34,3.39,3.95
ACGCGGAGGACAAAGGTCAGAGCTACGCCAGTGA,6.23,5.34,0.687,5.4,3.38,0.463,0.908
CGTCCAAAGTCAAAGGTCAGTGAAGAGATGACGG,4.93,5,0.813,5.96,2.81,0.117,0.98
AGTCAAAGTTTATCTAGGTAACGTAAGATATGCT,1.12,1.41,1.93,0.551,1.6,-0.0604,1.31
AATACAGGGTCATCGTACGCCAGAGTACGCACAG,5.65,4.81,3.46,6.92,3.87,1.73,4.17
CAGCATAGGTCAGGGCCAGTATAGGAGGAACGTT,3.97,4.39,0.209,3.33,1.65,-0.231,-0.0525
CGTACAAGGTCAAAGGTCAGTGAAGAGATGACGG,8.95,8.28,4.22,10.5,4.71,2.58,4.13
GTTACAGGGTCAAGGCCAGAGTACGCGTATTGAT,5.65,5.24,2.91,6.16,3.62,1.53,2.86
AATACAGGGTGACTAGGCCAGAGTAGGTACGAAT,0.739,0.693,-0.419,0.911,0.915,0.154,0.309

Sequence,PBM binding z-score [1],PBM binding z-score [2],PBM binding z-score [3],PBM binding z-score [4],PBM binding z-score [5],PBM binding z-score [6],PBM binding z-score [7]
TCTCGGAGGACACTAAAGGTCAGAGCTCGACATC,4.4,4.68,1.11,3.98,3.48,1.1,0.787
TCTTGTAGGTCAATAGAGGTTAAGAAAGTGCGCT,4.56,5.15,1.88,4.31,4.71,0.329,1.63
ATATGTAGGTTATCTGGGGTCATTCAGACTAGGC,4.51,3.58,2.58,5.88,5.46,3.91,5.88
AGAATGAGGTTACTAAAGATCAGGGAAACGCTTG,1.61,1.25,0.94,1.59,2.19,0.398,0.00246
CGTCAAACTTCAACTAAGGTAACGTAAAGCACGC,0.289,0.43,0.617,0.424,2.4,1.98,0.47
CGTCAAAGTTCAACTGAGGTAACGTAAAGCACGC,6.11,6.84,4.76,5.4,5.27,1.89,4.07
TACCCTAGGTCATTGGGCCAGTATAGTACGCATC,4.13,4.3,1.87,3.19,3.08,1.37,1.77
CCTACTGGGCCACTAAAGGTCATTGATTCAGTGA,4.48,4.5,0.757,4.87,3.61,0.905,2.62
ATATGTAGGTTATCGGGTCATACAGTTTGCGCAT,3.64,2.84,1.67,3.87,3.68,2.82,3.52
TCTAGTTGGTCACGGAGGTCACAAACGACGGGTA,4.49,5,0.949,4.62,3.39,2.07,2.78
AGTCAAAGTTCAGGACGAGGTAACGTTAAGCACG,4.79,4.82,3,2.87,3.83,1.82,2.56
CCTCGGAGGACAGAAGGTCAAAGCTGTCCGCTTT,4.94,4.52,0.948,4.07,3.2,0.161,0.867
ATATGTAGGTTAGCTGGGGTCCTTCAGACTAGGC,0.698,0.529,0.183,0.692,3.45,0.268,0.249
CTATGTAGGTTAGGGGGGTCATTCAGTTTGAAAG,5.7,4.91,3.23,5.83,4.21,3.25,6.97
CAAACTAGGTCACTAAAGGTCAAAGTCGAATGAC,7.43,7.86,2.41,7.61,5,2.19,3.72
CGTCAAAGATCAAGGTAACGTAACAGAAAGCAGC,0.224,0.612,-0.147,0.691,1.33,0.524,-0.275
CCTACTGGGCCATTCAGAGGGCATTGATCATATG,1.43,0.891,-0.189,0.134,0.0655,-0.325,0.582
CGTCCAAGGTCATAGAGGTCAGTGAATGCCGAGT,7.06,7.75,4.4,7.55,4.38,3.51,7.8
GATATAGGGTCAGCTAGAGGCCAGAGTATGGAAA,6.81,5.11,1.67,4.63,3.42,0.95,0.867
TATCAAAGTTCAAAGGTAACGTAAGTATCCACAC,6.25,6.03,4.5,7.49,3.56,0.168,4.2

Sequence,PBM binding z-score [1],PBM binding z-score [2],PBM binding z-score [3],PBM binding z-score [4],PBM binding z-score [5],PBM binding z-score [6],PBM binding z-score [7]
GATACAGGGTCAAGGTCAGAGTACGCGTATTGAT,6.26,6.78,2.78,6.63,4.45,3.55,4.39
CCTCGGAGGACAACAGGAGGTCATAGCTGCCAGA,3.93,3.78,1.1,3.09,3.58,1.5,2.44
TAGCCTAGGTCGTTCAGGGGCCAGTATAGAAAGC,3.43,1.27,0.406,0.583,2.04,-0.169,0.675
CGTCCAAGGACAATGCTAGGTCAGTGAAAGCATT,1.34,1.85,0.603,0.146,2.91,1.91,0.161
CACACTAGGTCACAGAGGTCAAAGTCCGTGCGTA,7.55,8.04,3.26,8.19,4.84,3.29,7.03
TGTCAACGTTCAAAGGTAACGTAAGTATCCACAC,1.28,1.09,-0.465,1.27,1.46,-0.221,-0.0342
CCTTACGGGTAACGAGGTTATAGCACGACGAGCG,1.01,0.837,-0.598,1.43,1.35,0.247,0.527
AGTCAAAGTTCAGGACGACGTAACGTAAAGCACG,3.78,4.45,2.93,2.66,2.02,0.216,2.05
ACTTACGGGTCTACGAGGTTATAGCACGCGTATA,0.863,0.586,0.937,1.32,1.83,0.82,1.55
CGTCAAAGTTCAAGGTCACGTAACAGAAAGCAGC,7.15,8.05,4.52,7.07,4.54,4.62,5.21
CCTTACGGGTCACGAGGTTGTAGCACGACGAGCG,5.67,5.42,2.05,6.5,3.19,0.351,1.99
TACCCTAGGTCATGGGCCAGTATACCACGCGAAC,4.53,4.92,0.55,4,3.26,2.22,1.35
TAGCCTAGGTCATACAGGGGCCAGTATAGAAAGC,5.98,4.71,1.04,3.26,3.27,0.799,0.824
TCGCCTAGGTCATGGGCCAGTATACCACGCGAAC,4.24,4.78,1.21,3.7,3.15,1.58,0.535
TAGCCTAGGTCACATCGGGCCAGTATACGCTATA,4.02,4.72,0.602,3.09,4.5,1.15,0.412
CCGAGTAGGTTACTAGGGGGCATTCAGTGCGAAT,2.46,2.1,1.4,1.72,3.57,0.676,3.59
TAGCCTAGGTTATGGGCCAGTATACCACGCGAAC,0.379,0.719,-0.976,0.432,0.373,-0.271,-0.399
ATCGAAAGGTCTAAGGTGAGTATACCCACCCGAA,1.27,1.29,-0.301,1.25,2.28,1.67,0.152
CCAGACAGGTGAGAAGGTAACTCAGCCTCGATTA,0.555,0.652,0.16,0.448,0.425,0.236,0.403
GGAACGAGGTCAAGTTGATAGCAGAGTTTGATGG,6.84,7.08,4.6,7.65,4.27,2.78,5.11

# Source: the supplement of paper PMC6555819
